{
  "source": "PubChem BioAssay (NCI)",
  "note": "This is part of a sample that, as a whole, favours compounds with a hit. Of some 83,000 tested, about 20% had one in any assay.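 Activity criterion: percent growth below 10, measured after cells in 96-well plates were exposed to a single compound concentration for 48 hours.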 Unmarked numbers belong to inactive results. Activity calls are given as the source filed them.",
  "data": [
    {"system": "MDA-MB-468 breast", "experiment": "NCI-60 one-dose screen, 48 h (100 = growth as untreated, 0 = no growth, -100 = all killed)", "details": "10 µM unless noted", "values": [
      {"compound": "Cc1c(CC(=O)Nc2ccccc2)nnn1-c1ccccc1", "growth": "117%"},
      {"compound": "CCOc1cc2c(cc1OCC)C(c1cc(C)c(O)c(C)c1)NCC2", "note": "(configuration not stated)", "growth": "102%"},
      {"compound": "CCOC(=O)C(=Cc1c(-c2ccccc2)[nH]c2ccccc12)C(=O)OCC", "growth": "12.8%"},
      {"compound": "CC(C1=C(CN(C(=O)Cc2cn(-c3ccccc3)nc2-c2ccc(Cl)cc2)C(C)C)Cc2ccccc21)c1ccccn1", "note": "(configuration not stated)", "growth": "43.8%"},
      {"compound": "c1cc(OCCN2CCCCC2)ccc1CNc1ccc2nc(CCC3CCCCC3)[nH]c2c1", "growth": "27.4%"},
      {"compound": "COC12C=C/C(=C(/C(=O)OCc3cncnc3)C(=O)CCCCCCCCC3(OC)C=C/C(=C(/C(=O)OCc4cncnc4)C(=O)CCCCCCCC1)O3)O2", "growth": "-39.8% (active)"},
      {"compound": "c1ccc2cc(C[n+]3ccn(CCCCCCn4cc[n+](Cc5ccc6ccccc6c5)c4)c3)ccc2c1", "growth": "10.1%"},
      {"compound": "NCCCCCNc1noc(Cc2c[nH]c3cc(Br)ccc23)n1", "growth": "4.11% (active)"},
      {"compound": "CC(=O)NC(N)=S", "growth": "109%"},
      {"compound": "Nc1ccc(S(=O)(=O)O)c2ccc(N=Nc3ccc(N=Nc4ccc(S(=O)(=O)O)cc4)c4ccccc34)c(O)c12", "growth": "96.6%"},
      {"compound": "CC(=O)N1C/C(=C/c2ccc(Cl)cc2)C(=O)/C(=C/c2ccc(Cl)cc2)C1", "growth": "-80% (active)"},
      {"compound": "CCN1CC(=O)N(/N=C2\\C(=O)Nc3ccccc32)C1=S", "growth": "73.1%"},
      {"compound": "COc1cc(C2NC(c3cc(OC)c(OC)c(OC)c3)C(C#N)(C#N)C2(C#N)C#N)cc(OC)c1OC", "note": "(configuration not stated)", "growth": "93.2%"},
      {"compound": "CCCCC/C=C/C(C)=C/C1CC(C)C/C=C/CCC(O)C(OC(N)=O)CCC(C)CC(O)C(C)C(=O)O1", "note": "(configuration not stated)", "growth": "94.9%"},
      {"compound": "NC(N)=N/N=C(\\c1ccccc1)C(O)c1ccccc1", "note": "(configuration not stated)", "growth": "99.8%"},
      {"compound": "NC(=S)n1c(=O)n(-c2cccc(C(F)(F)F)c2)c(=O)c2cc(-c3ccc(F)cc3F)ccc21", "growth": "1.23% (active)"},
      {"compound": "CSC1=Nc2c(c(C)c(-c3ccccc3)n2CCCC(=O)O)C2=NC(=O)C[C@H](C)N12", "growth": "83.7%"},
      {"compound": "CC(=O)OC[C@]12CCC(C)(C)C=C1[C@H]1CC[C@@H]3[C@@]4(C)CCCNC(C)(C)[C@@H]4CC[C@@]3(C)[C@]1(C)CC2", "growth": "-6.16% (active)"},
      {"compound": "COc1ccc2c(c1)OC13Oc4cc(OC)ccc4C=C1CCCC3=C2", "growth": "56.3%"},
      {"compound": "Cc1c(C(=O)NCCC(=O)NO)sc2ncnc(Nc3ccc(F)c(Cl)c3)c12", "growth": "103%"},
      {"compound": "O=C(Cc1ccc(/C=C/C(=O)c2ncc[nH]2)cc1)Nc1ccccc1", "growth": "22.2%"},
      {"compound": "NS(=O)(=O)c1ccc(Nc2nc(Nc3ccccc3)nc3nnc(SCC(=O)NC4CCCCC4)n23)cc1", "growth": "104%"},
      {"compound": "NC1=CSC2=N/C(=C\\c3ccc(Cl)cc3)C(=O)N12", "growth": "64.5%"},
      {"compound": "COc1ccc(OC)c(C(=O)/C=C/c2cc3c(c(OC)c2OC)OCO3)c1", "growth": "33.5%"},
      {"compound": "CC(=O)Oc1ccc(C2(c3ccc(OC(C)=O)cc3)C(=O)Nc3ccccc32)cc1", "growth": "46.2%"},
      {"compound": "CC1(C)NCCC[C@]2(C)[C@H]3C/C(=N\\O)C4[C@@H]5C[C@@](C)(CO)CC[C@]5(C)CC[C@@]4(C)[C@]3(C)CC[C@@H]12", "note": "(some centres not stated)", "growth": "89.4%"},
      {"compound": "CC(C)(C)c1cc(C(=O)N2CCC(C(=O)NCCN)CC2)cc(C(C)(C)C)c1", "growth": "82.4%"},
      {"compound": "COc1ccc(/C=C/C(=O)c2cc3c(N)c(C(=O)Nc4cccc(Cl)c4C)sc3nc2C)cc1", "growth": "17.1%"},
      {"compound": "Nc1ccc(N)c([N+](=O)[O-])c1", "growth": "88%"},
      {"compound": "CCOC(=O)/C(C#N)=C1/C(=O)Nc2ccccc21", "growth": "134%"},
      {"compound": "COc1ccc(Nc2nc(-c3cc(O)c(C)c(C)c3O)cs2)cc1", "growth": "-6.65% (active)"},
      {"compound": "COc1cccc(NC(=O)Nc2ccc(Nc3ncnc4[nH]c(C)c(C)c34)cc2)c1", "growth": "112%"},
      {"compound": "CCN(CC)S(=O)(=O)c1ccc(O)c(NC(=O)c2[nH]c(C)c(C(C)=O)c2CCc2ccc(Cl)cc2)c1", "growth": "19.8%"},
      {"compound": "COC(=O)[C@@H]1CCCN1C(=O)[C@@H]1CCCN1C(=O)[C@@H](Cc1c[nH]c2ccccc12)NC(=S)Nc1cc(C(F)(F)F)cc(C(F)(F)F)c1", "growth": "2.25% (active)"},
      {"compound": "CSc1ccc(OC(C)=O)cc1C", "growth": "93.8%"},
      {"compound": "COc1ccc2c(c1)-c1c(c3cc(OC)ccc3n(CCN(C)C)c1=O)C2=O", "growth": "46%"},
      {"compound": "O=c1oc2ccc(F)cc2c(=O)n1-c1ccc(Cl)cc1F", "growth": "-1.59% (active)"}
    ]}
  ]
}
